Some of the results follow. Activity calls are given as the source filed them.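 How the source made its calls: active means calcium signal rise, corrected for plate position, at least 3 library SD high, with starting brightness within 5 such deviations; inactive means the rest.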
Target: Mas-related G-protein coupled receptor member X1 (Homo sapiens) (UniProt Q96LB2)
Test: activators of human MrgX1 calcium signaling – HEK293 cells, Fluo-4 calcium flux, confirmation (AID 602412)
Details: MrgX1-HEK293, Fluo-4 calcium fluorescence, FDSS, at 10 µM; hits give high values

Chain of Mas-related G-protein coupled receptor member X1 (Homo sapiens) (Q96LB2 whole entry, looked up): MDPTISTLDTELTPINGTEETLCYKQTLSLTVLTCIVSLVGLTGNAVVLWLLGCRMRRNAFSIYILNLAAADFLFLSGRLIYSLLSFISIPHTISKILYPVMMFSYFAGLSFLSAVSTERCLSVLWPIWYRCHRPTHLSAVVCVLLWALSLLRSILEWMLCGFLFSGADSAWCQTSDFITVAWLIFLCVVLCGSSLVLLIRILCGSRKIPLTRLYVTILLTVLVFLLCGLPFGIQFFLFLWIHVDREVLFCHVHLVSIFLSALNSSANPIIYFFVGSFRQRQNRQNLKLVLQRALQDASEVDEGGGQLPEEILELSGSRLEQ

SMILES | activation | outcome
CC(C)CC(=O)NC(=S)NNC(=O)c1cccc([N+](=O)[O-])c1 | 268% (active) | –
COc1ccc(OC)c(C(=O)c2ccc(Cl)cc2)c1 | – | inactive
COc1ccc(C(=O)NNC(=S)NC(=O)c2ccccc2)cc1 | 570% (active) | –
COc1ccc(C(=O)NC(=S)NNC(=O)CCc2ccccc2)cc1 | 595% (active) | –
CC(C)(C)Nc1c(-c2cccs2)nc2ccccn12 | 181% (active) | –
N=C(N)SCc1cccc2ccccc12 | 199% (active) | –
O=C1Cc2ccccc2Sc2ccc(Cl)cc21 | 104% (active) | –
COC(=O)c1ccc(C2C3=C(Nc4nnnn42)c2ccccc2OC3)cc1 (centres undefined) | – | inactive
Cc1ccc(NC2(C#N)C(=O)Nc3ccccc32)cc1 (centres undefined) | 191% (active) | –
CCCc1nc2c(c(=O)c3ccccc3n2C)c(=O)n1C1CCCCCC1 | 149% (active) | –
Cc1c(C)c2c(OCC(=O)N[C@@H](C(=O)O)c3ccccc3)cc3c(c2oc1=O)CCC(C)(C)O3 | – | inactive
CCOC(=O)c1[nH]c2ccc(C)cc2c1N=C(C)N(C)C | 185% (active) | –
Cc1cc2oc3ccc(NCCC4CCCN4C)cc3c(=O)c2cc1C (centres undefined) | 311% (active) | –
CC1(C(=O)O)CCC(C(=O)Nc2ccc(Cl)c(Cl)c2)C1(C)C (centres undefined) | 149% (active) | –
O=C1C(=O)N(CC2COc3ccccc3O2)c2ccccc21 (centres undefined) | 226% (active) | –
CCCCC(=O)NNC(=S)NC(=O)C(c1ccccc1)c1ccccc1 | – | inactive
Cc1ccnc(-n2sc3ccccc3c2=O)n1 | 170% (active) | –
Cc1[nH][nH]c(=O)c1C(c1ccc(-c2ccc(Cl)cc2)o1)c1c(C)[nH][nH]c1=O | 187% (active) | –
COc1ccc2c(c1)OC(O)(C(F)(F)C(F)F)CC2=O (centres undefined) | 373% (active) | –
O=C(Nc1nnc(-c2ccccc2)o1)c1cc(-c2cccs2)nc2ccccc12 | 141% (active) | –

SMILES | activation | outcome
O=c1c2cc(Br)ccc2nc(-c2cccc(Cl)c2)n1O | 415% (active) | –
Cc1nc(C)c(-c2csc(NCCc3ccccc3)n2)s1 | 170% (active) | –
Fc1ccc2[nH]c3c(N4CCSCC4)ncnc3c2c1 | 252% (active) | –
COc1ccc(C(=O)NC(=S)NNC(=O)c2c(-c3ccccc3)noc2C)cc1 | 506% (active) | –
Cc1onc(-c2ccccc2)c1C(=O)NNC(=S)NC(=O)c1ccc(F)cc1 | 636% (active) | –
CC1CCCCN1S(=O)(=O)c1ccc(C(=O)Nc2nnc(-c3cccs3)o2)cc1 (centres undefined) | 88.3% (active) | –
CC(Oc1ccc2ccccc2c1)C(=O)NNC(=S)NC(=O)c1ccco1 (centres undefined) | 265% (active) | –
COc1ccc(Nc2nc(-c3cccnc3)nc3ccccc23)cn1 | 127% (active) | –
OCc1ccc(OCCCOc2cccc3cccnc23)cc1 | – | inactive
COC(=O)c1ccc(COC(=O)C2CCN(S(=O)(=O)c3c(Cl)cccc3Cl)CC2)o1 | – | inactive
CC(=O)OC(C)C[N+](C)(C)C (centres undefined) | 483% (active) | –
CCCc1[nH]nc2c1C(c1ccc(Br)s1)C(C#N)=C(N)O2 (centres undefined) | 141% (active) | –
O=C(CC(O)(C(F)(F)F)C(F)(F)F)Nc1ccc(Cl)c(Cl)c1 | 242% (active) | –
O=C(CCN1CCc2ccccc2C(O)(c2ccccc2)C1)c1ccc2c(c1)OCCO2 (centres undefined) | 192% (active) | –
CCN(CC)c1ccc2oc(=O)c(C)nc2c1 | – | inactive
O=C(Nc1ccccc1)c1nnsc1S(=O)(=O)c1ccc(Cl)cc1 | 210% (active) | –
COc1ccccc1N(CC(=O)N1CCCCC1)S(=O)(=O)c1ccccc1 | 356% (active) | –
CCCc1cc(=S)n2c([nH]c3ccccc32)c1C#N | 266% (active) | –
Cc1ccc(-n2[nH]c(C)c(/C=N/N3C(=O)c4cccc5cccc(c45)C3=O)c2=O)cc1 | 601% (active) | –

From PubChem BioAssay AID602412 (Johns Hopkins Ion Channel Center, 2012)
